Assay results: PubChem BioAssay AID540259 (Broad Institute, 2011)
Results with a measured potency or affinity are listed apart. Active and inactive are the calls of the source.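 The calls were made as follows: active = cell killing, meaning signal decrease, with fitted half-maximal dose at or below ten times the top valid tested dose; inconclusive = poor fit, or flat curve with 30 to 70% signal loss; inactive = the rest.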

Assay: HeLa cell cytotoxicity, dose response, cytotoxicity control for MITF activator project, CellTiter-Glo luminescence, cherry-pick samples (AID 540259);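 also: 0% = DMSO neutral control and -100% = mitoxantrone positive control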
Details: HeLa viability, CellTiter-Glo ATP luminescence, 24 h; series mostly up to 35 µM; activity change, negative = cytotoxicity: at the top concentration

SMILES	activity change, negative = cytotoxicity
CC(Cc1ccccc1)/[N+]([O-])=C\c1ccc(C(F)(F)F)cc1 (stereo not given)	-5.32% (inactive)
COc1ccc(-c2cc(=NCCC(=O)O)c3cc(C)ccc3o2)cc1	6.56% (inactive)
CN1C(=O)NC(=O)C(C)(C2=CCCCC2)C1=O (stereo not given)	9.78% (inactive)
Cc1nn(CC(C)C)c(Cl)c1C(=O)NC1CCC(C)CC1 (stereo not given)	-2.77% (inactive)
O=C1C(=O)N(c2ccccc2)P(=O)(N(CCCl)CCCl)N1c1ccccc1	-2.92% (inactive)
